Screens: PubChem BioAssay, several laboratories
Compounds with a hit are over-represented: about 1.5% of the library has one in this group of screens.
MCL1 BIM primary: inhibitors of MCL1 binding to BIM-BH3, primary screen, biochemical, fluorescence polarization; Induced myeloid leukemia cell differentiation protein Mcl-1 (Homo sapiens), Q07820; GST-MCL1 / FITC-Bim-BH3 fluorescence polarization; inhibition, % at 10.9 µM; 320,000 tested, 0.68% active; AID 2057, 2009;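 active = inhibition above the mean inhibition of all tested compounds plus 3 SD, set per campaign, cut at about 40% in these data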;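 also: higher means more loss of mP so more displacement of Bim peptide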
E coli Lon inh: inhibitors of E. coli Lon protease, primary screen, biochemical, fluorescence polarization; purified E. coli Lon protease; inhibition, % at 7.94 µM; 360,000 tested, 0.42% active; AID 602123, 2011; in the data active = inhibition above about 13%, passing the limit was not always enough
BCLXL inh: inhibitors of human Bcl-xL, primary screen, biochemical, fluorescence polarization, HTS | GST-Bcl-xL / FITC-Bim BH3 peptide fluorescence polarization | inhibition, % at 10.9 µM | 320,000 tested, 0.7% active | AID 2129, 2009;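 active = inhibition above the mean of all tested compounds plus 3 SD, cutoff set per campaign, cut at about 30% in these data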;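 also: inhibitors lower millipolarization by displacing the labeled peptide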
MEX-5 binding: MEX-5 zinc finger RNA-binding disruptors – biochemical, C. elegans, fluorescence polarization, MLPCN library, primary screen. MEX-5/FITC-TCR2 RNA binding; stronger effect = lower value. activity score (negative = inhibition of binding), % at 10 µM. 300,000 tested, 0.38% active;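 active = inhibition past about -25% in most replicates, and total fluorescence under double the plate's negative control median, limit read from the data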
Target sequence (Q9XUB2 whole entry, looked up): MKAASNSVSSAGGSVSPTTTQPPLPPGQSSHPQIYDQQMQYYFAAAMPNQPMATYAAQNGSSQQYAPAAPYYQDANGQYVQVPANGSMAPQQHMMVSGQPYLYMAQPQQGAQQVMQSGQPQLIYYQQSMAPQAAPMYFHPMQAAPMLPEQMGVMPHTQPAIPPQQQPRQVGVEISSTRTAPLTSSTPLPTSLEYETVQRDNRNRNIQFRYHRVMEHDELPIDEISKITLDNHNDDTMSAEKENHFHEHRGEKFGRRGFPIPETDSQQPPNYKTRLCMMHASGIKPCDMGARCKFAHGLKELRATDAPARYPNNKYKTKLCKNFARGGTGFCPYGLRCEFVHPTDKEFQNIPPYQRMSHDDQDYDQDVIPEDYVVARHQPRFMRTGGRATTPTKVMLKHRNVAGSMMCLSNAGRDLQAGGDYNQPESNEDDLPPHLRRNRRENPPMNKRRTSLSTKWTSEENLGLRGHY
GLD-1 TGE inh: GLD-1/TGE RNA complex disruptors, primary screen, biochemical, fluorescence polarization; Female germline-specific tumor suppressor gld-1 (Caenorhabditis elegans), Q17339; purified GLD-1 + fluorescein TGE RNA; inhibition, % at 5.96 µM; 320,000 tested, 0.44% active; AID 2280, 2010;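 active = percent inhibition above a per-plate cutoff, the plate mean of test compounds plus 3 SD, cut at about 30% in these data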
EBV gp42 block: Epstein-Barr virus gp42 inhibitors, primary screen, biochemical, uHTS, fluorescence polarization; Fluorescence polarization binding assay, mP read-out; AID 1085, 2008; inhibition, % (tested at 21.74 µM); 220,000 tested, 0.42% active; Glycoprotein 42 (Epstein-Barr virus (strain AG876)), Q1HVG2; in the data active = inhibition above about 50%
Target sequence (Q1HVG2 whole entry, looked up): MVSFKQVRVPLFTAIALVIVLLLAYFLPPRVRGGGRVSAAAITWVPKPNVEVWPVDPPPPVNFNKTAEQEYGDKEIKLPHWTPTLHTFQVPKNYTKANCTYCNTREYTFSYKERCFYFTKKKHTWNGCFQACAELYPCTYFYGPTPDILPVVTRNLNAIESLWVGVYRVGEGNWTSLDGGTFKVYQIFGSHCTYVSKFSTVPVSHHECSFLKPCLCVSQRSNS
E coli Lon conf: E. coli Lon protease inhibitor retest, confirmation, biochemical, fluorescence polarization | 1,400 tested, 31% active | purified E. coli Lon | inhibition, % at 7.94 µM | shares compounds with E coli Lon inh; in the data active = inhibition above about 16%
Numbers stand for hits; i = inactive; nt = no result shown; + = active, no number.

SMILES | MCL1 BIM primary | E coli Lon inh | BCLXL inh | MEX-5 binding | GLD-1 TGE inh | EBV gp42 block | E coli Lon conf
CN(Cc1ccccc1)C(=C(Cl)Cl)C(=C1NCCN1)[N+](=O)[O-] | i | i | i | i | i | i | nt
CCn1cnc2cc(NCc3ccc(C)cc3)ccc21 | i | 117.2 | i | i | i | i | i
O=C(Nc1ccc(C(=O)N2CCCC2)cc1)C1CCCCC1 | nt | i | nt | nt | nt | nt | nt
Cc1ccc(S(=O)(=O)c2cc3ccccc3oc2=O)cc1 | i | i | i | i | i | i | nt
COc1ccc2c(Cl)c(C(=O)N/N=C/c3ccc4c(c3)OCO4)sc2c1 | i | i | i | i | i | i | nt
O=C(CC1Nc2ccccc2NC1=O)NCCCN1CCCCCC1 (stereo not given) | i | i | i | i | i | i | nt
Cc1cc2cc(CNC(=O)c3ccc(S(=O)(=O)N4CCOCC4)cc3)ccc2n1C | i | 24.4 | i | i | i | i | i
Nc1[nH]c(=O)[nH]c(=O)c1N=Cc1ccccc1 | nt | 90.0 | nt | nt | nt | nt | 53.1
CSCCC(NC(=O)COc1ccccc1)C(=O)N1CCN(c2ccccc2O)CC1 (stereo not given) | i | 71.0 | i | i | i | nt | i
CCOC(=O)C1=C(N)n2c(s/c(=C/c3ccco3)c2=O)=C(C(=O)OC)C1c1ccco1 (stereo not given) | i | i | i | i | i | i | nt
Cc1cc2cc(CNC(=O)c3ccc(S(=O)(=O)N(C)C)cc3)ccc2n1C | i | 25.9 | i | i | i | i | i
O=C1C(NS(=O)(=O)c2cccs2)=C(N2CCN(c3cccc(C(F)(F)F)c3)CC2)C(=O)c2ccccc21 | i | 21.9 | i | i | i | i | i
CCOC(=O)C1CCCN(CC(=O)/C=C2/N(C)c3ccccc3C2(C)C)C1 (stereo not given) | i | i | i | i | i | i | nt
CC(C)c1onc(C(=O)Nc2cccnc2Cl)c1[N+](=O)[O-] | i | 18.6 | i | i | i | i | i
Cc1cc2cc(CNS(=O)(=O)c3ccc4ccccc4c3)ccc2n1C | i | 16.3 | i | i | i | i | i
Cc1nc(NCCc2cnc[nH]2)c2oc3ccccc3c2n1 | i | i | i | i | i | nt | nt
CCOC(=O)NC(=O)/C(C#N)=C\Nc1sccc1C(=O)OC | + | + | + | i | + | i | i
CCCCOC(=O)CSc1nc(N)c(C#N)c(-c2ccc(OCC)cc2)c1C#N | i | i | i | i | i | i | nt
COc1ccc(C2=NN(c3ccc(C=O)cc3)C(c3ccccc3)C2)cc1 (stereo not given) | i | nt | i | i | i | nt | nt
Cc1ccc(-n2nc3c(=O)n(CC(=O)NCCc4ccco4)nc(C)c3c2C)cc1 | i | 35.7 | i | i | i | nt | i
CCOC(=O)N1CCN(C(=O)C(=O)c2cn(CC(=O)N3CCCCCC3)c3ccccc23)CC1 | i | 19.9 | i | i | i | nt | i
COc1cc(NC(C)CCCNC(C)C)c2ncccc2c1OC (stereo not given) | nt | 30.0 | nt | nt | nt | nt | i
COc1ccc(CNC(NC(=O)c2ccccc2)(C(F)(F)F)C(F)(F)F)cc1 | i | 29.6 | i | i | i | i | i
Nc1nc(CSC(=S)N2CCN(c3ccccc3)CC2)nc(Nc2ccc(F)cc2)n1 | i | i | i | i | i | i | nt
COc1ccc(C(=O)COC(=O)c2ccccc2C(=O)N(C)c2ccccc2)c(OC)c1 | i | 40.1 | i | i | i | nt | i
SMILES | MCL1 BIM primary | E coli Lon inh | BCLXL inh | MEX-5 binding | GLD-1 TGE inh | EBV gp42 block | E coli Lon conf
O=C(O)CN1C(=O)C(=O)N(Cc2ccc(Cl)cc2Cl)C1=O | i | 18.2 | i | i | i | nt | 16.8
Cc1nnc(N(C)C(=O)Cc2ccc3c(c2)OCO3)s1 | i | i | i | i | i | i | nt
COc1ccc(C2Nc3ccccc3C(=O)N2Cc2ccccc2)cc1CN1CCOCC1 (stereo not given) | i | i | i | i | i | i | nt
Cc1cc(C)cc(NC(=O)C(=S)NCc2ccccc2)c1 | i | i | i | i | i | i | nt
CC1CC(=O)c2cnc(NCC3CCCO3)nc2C1 (stereo not given) | i | 15.7 | i | i | i | i | i
COC(=O)C(C(C)C)N(Cc1cc(OC)cc(OC)c1)S(=O)(=O)CCl (stereo not given) | nt | i | nt | nt | nt | nt | nt
COc1ccccc1NC(=O)COC(=O)c1cc2c(s1)CCC2 | nt | i | nt | nt | nt | nt | nt
COc1ccc(N2CCN(Cc3cc(=O)oc4ccc(Cl)cc34)CC2)cc1 | i | i | i | i | i | i | nt
O=C(NCCCN1CCOCC1)c1ccccc1N1C(=O)[C@@H]2Cc3c([nH]c4ccccc34)C(c3ccc(F)cc3)N2C1=O (stereo not given in full) | i | i | i | i | i | nt | nt
CC(OC(=O)c1cc2ccccc2cc1O)C(=O)Nc1ccc(S(N)(=O)=O)cc1 (stereo not given) | i | i | i | i | i | i | nt
O=C(COC(=O)c1cccs1)NCc1ccco1 | i | i | i | i | i | nt | nt
CC(C)CC(NC(=O)OC(C)(C)C)C(=O)O (stereo not given) | i | 18.6 | i | i | i | i | i
COc1ccc(C(=O)N=S2CCN(C(=O)c3ccc(Cl)cc3)CC2)cc1 | i | 102.7 | i | i | i | i | i
OCc1c(OCc2cccc(F)c2)ccc2ccccc12 | i | i | i | i | i | nt | nt
NC(=S)n1[nH]c(-c2ccc([N+](=O)[O-])cc2)c(N=Nc2ccccc2[N+](=O)[O-])c1=O | nt | i | nt | nt | nt | i | nt
CN(C(=O)C(C)(C)C)[C@H]1C[C@H]2c3[nH]c4ccccc4c3CCN2C(=O)[C@H]1CO | nt | 14.2 | nt | nt | nt | nt | i
O=C1/C(=C/c2ccccc2)CCCc2ccccc21 | i | i | i | i | i | i | nt
S=c1[nH]nc(-c2ccccn2)n1/N=C/c1ccc(Cl)cc1 | i | 18.0 | i | i | i | i | i
CC(=O)NC1CC2CCCC(C1)N2C(=O)Nc1ccccc1 (stereo not given) | i | i | i | i | i | i | nt
CC(=O)c1cc2cc(O)ccc2o1 | i | i | i | nt | i | i | nt
Cc1ccc(C(=O)O)cc1-c1ccc(C=C2C(=O)c3ccccc3C2=O)o1 | i | i | i | i | i | i | nt
COCCN1C(=O)CCC1(C)c1nnnn1-c1c(C)cccc1C (stereo not given) | nt | i | nt | nt | nt | nt | nt
NC(=O)C1=C[C@H](c2coc3ccccc3c2=O)C[C@H](OCCCCO)O1 | i | i | i | i | i | i | nt
CCN(CC)C(=O)COC(=O)c1cc(-c2ccc(OC)cc2)nc2ccccc12 | i | i | i | i | i | i | nt
CCC(c1nnc(SC(C)C(=O)NC2CC2)n1-c1ccc(OC)cc1)N(C)C (stereo not given) | i | 18.9 | i | nt | i | nt | i
